# An excerpt weighted towards active compounds, which were near 11% of everything screened.
# G9a inh – G9a (human) methyltransferase inhibition. Potency, µM (series often up to 102 µM), inactives show top-dose activity, negative = inhibition, most hits filed as inhibitors. 350,000 tested, 8.8% active. Q96KQ7. G9a H3K9 monomethylation, AlphaScreen, 2 h; also: % is scaled to controls: 0 for no effect and ±100 for the full control effect; nearly all actives have a fitted effect of over 75% in size
#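 G9a (20 nM) preincubated 15 min RT with compounds, then 500 nM biotinylated H3K9 peptide and 20 uM SAM added; 2 h RT reaction. Monomethyl-H3K9 product detected by AlphaScreen with anti-H3K9me1 antibody, streptavidin donor and anti-rabbit IgG acceptor beads.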
# JMJD2A Tudor – blocks the human JMJD2A Tudor domain. AlphaScreen JMJD2A-Tudor / H3K4me3 peptide binding. AID 504339. O75164. Potency, µM (titrated, usually from 114 µM), inactives show at the highest dose activity change, negative = inhibition, actives largely listed as inhibitors. 390,000 tested, 4.4% active; also: % is scaled to controls: 0 for no effect and ±100 for the full control effect; nearly all actives have a fitted effect of over 50% in size
# Target sequence (O75164 whole entry, looked up, the tested form may be a part): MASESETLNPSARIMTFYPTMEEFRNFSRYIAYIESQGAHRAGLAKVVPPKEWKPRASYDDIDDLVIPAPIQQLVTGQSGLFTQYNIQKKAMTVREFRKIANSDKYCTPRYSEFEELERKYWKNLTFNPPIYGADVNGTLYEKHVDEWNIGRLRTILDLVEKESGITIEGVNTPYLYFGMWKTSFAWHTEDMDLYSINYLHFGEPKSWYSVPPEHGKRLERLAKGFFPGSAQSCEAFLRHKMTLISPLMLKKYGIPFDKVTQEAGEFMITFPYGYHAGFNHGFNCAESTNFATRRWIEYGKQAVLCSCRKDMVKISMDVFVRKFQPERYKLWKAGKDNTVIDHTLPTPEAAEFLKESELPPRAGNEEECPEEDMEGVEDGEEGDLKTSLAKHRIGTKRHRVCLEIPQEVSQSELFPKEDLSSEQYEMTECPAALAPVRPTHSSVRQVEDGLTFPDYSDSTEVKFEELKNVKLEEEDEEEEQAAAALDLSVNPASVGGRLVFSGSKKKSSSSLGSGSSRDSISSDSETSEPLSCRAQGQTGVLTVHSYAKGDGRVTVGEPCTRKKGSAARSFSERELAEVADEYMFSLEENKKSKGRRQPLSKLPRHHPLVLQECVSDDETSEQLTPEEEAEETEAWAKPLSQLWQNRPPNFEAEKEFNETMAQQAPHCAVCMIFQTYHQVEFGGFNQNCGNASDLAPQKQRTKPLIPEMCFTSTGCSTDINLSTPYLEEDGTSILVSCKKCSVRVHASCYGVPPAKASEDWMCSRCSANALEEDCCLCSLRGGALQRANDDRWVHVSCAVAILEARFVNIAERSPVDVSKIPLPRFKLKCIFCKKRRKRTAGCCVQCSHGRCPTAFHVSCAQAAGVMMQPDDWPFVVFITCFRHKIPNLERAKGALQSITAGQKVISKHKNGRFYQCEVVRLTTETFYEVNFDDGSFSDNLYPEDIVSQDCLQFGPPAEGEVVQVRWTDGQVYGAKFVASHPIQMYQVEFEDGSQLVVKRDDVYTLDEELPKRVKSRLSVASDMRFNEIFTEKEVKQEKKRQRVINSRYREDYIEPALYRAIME
# BAZ2B inh – inhibitors of human BAZ2B bromodomain; Potency, µM (highest dose often 114 µM), for the others: top-dose activity change, negative = inhibition, usual class: inhibitors; 360,000 tested, 4.4% active; AID 504333; Q9UIF8; AlphaScreen BAZ2B-H3K14Ac peptide displacement; also: % is scaled to controls: 0 for no effect and ±100 for the full control effect; nearly all actives have a fitted effect of over 60% in size
#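 Multi-concentration screen (max 110 uM) measuring displacement of acetylated histone H3 peptide from BAZ2B by AlphaScreen, using 50 nM protein, 50 nM peptide and 10 ug/mL streptavidin donor plus Ni-chelate acceptor beads.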
# L3MBTL1 inh-1 – inhibitors of human L3MBTL1; AlphaScreen L3MBTL1–H3K9me1 peptide binding; Potency, µM (doses to about 57.1 µM), for the others: at the top dose activity, negative = inhibition, usual class: inhibitors; 230,000 tested, 0.66% active; AID 485360; also: % is scaled to controls: 0 for no effect and ±100 for the full control effect; nearly all actives have a fitted effect of over 60% in size
#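 First, the protein-peptide complex forms for 30 min at room temperature (L3MBTL1 50 nM, biotinylated H3K9me1 peptide 75 nM). Next, compounds are pin-transferred and incubated 30 min. Finally, AlphaScreen beads are added and read after 30 min.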
# HP1b binding inh – blocks HP1-beta chromodomain binding to methylated histone tails. AlphaScreen HP1-beta / biotin-H3K9me3 peptide binding. 390,000 tested, 0.56% active. Potency, µM (doses to about 114 µM), for the others: at the highest dose activity change, negative = inhibition, hits mostly inhibitors. P83916; also: nearly all actives have a fitted effect of over 70% in size
#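 Compound inhibition of the preformed complex between 50 nM HP1-beta and 50 nM biotinylated H3K9me3 peptide was read by AlphaScreen. Buffer was PBS pH 7.4 with 0.01% Tween-20. Incubations ran 30 min at room temperature, with 10 ug/mL donor/acceptor beads.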
# L3MBTL1 inh-2 – validation of human L3MBTL1 methyl-lysine binding inhibitors; shares compounds with L3MBTL1 inh-1; L3MBTL1 methyl-lysine binding inhibition, biochemical qHTS; Potency, µM, usual class: inhibitors; 500 tested, 91% active; also: nearly all actives have a fitted effect of over 70% in size
# L3MBTL1 ctr – counter-screen for L3MBTL1 inhibitors: AlphaScreen signal interference; shares compounds with L3MBTL1 inh-1; AlphaScreen counterscreen, signal inhibition; AID 602224; 500 tested, under 10 active; Potency, µM (top dose mostly 57.1 µM), inactives show top-dose activity change, negative = inhibition, actives largely listed as inhibitors; also: 0% is about no effect
# Numbers without * were called inactive; ? = inconclusive; nt = no result given; [ ] = dose if it differs, or a comment. Calls follow the shape of the dose curve; as a rule, active = well fitted curve in the direction sought with a large enough effect; inconclusive = small, poorly fitted or top-dose-only effect, or another doubt; inactive = no such curve, though single readings can be large; an effect the other way counts as inactive or inconclusive. Potency is read from the fitted curve at half-maximal effect.
SMILES,G9a inh,JMJD2A Tudor,BAZ2B inh,L3MBTL1 inh-1,HP1b binding inh,L3MBTL1 inh-2,L3MBTL1 ctr
COc1ccc(C(=O)NC(=S)N2CCCc3ccccc32)cc1OC,?,?,?,-8.0%[11.4 µM],-13.0%,nt,nt
Cc1sc2nc(C3CC3)nc(N3CCN(S(=O)(=O)c4ccc(F)cc4)CC3)c2c1C,22.0%[59 µM],-12.2%,2.1%,8.4%,47.0%,nt,nt
COc1ccc2c(c1)c(=O)oc1c(C)c(OCc3cc(C(=O)O)oc3C)ccc12,?,28.2µM*,?,35.5µM*,?,10.6*,4.1%
COc1cnc(-c2ccccn2)nc1N(C)C,-40.5%,22.4µM*,4.47µM*,3.98µM*,39.3%,6.7*,-80.5%
CC(C)c1cn(C2OC(COC(=O)c3ccccc3)C(OC(=O)c3ccccc3)C2OC(=O)c2ccccc2)c(=O)[nH]c1=O (configuration not stated),nt,-31.9%,nt,nt,-3.3%,nt,nt
Cc1ccc(-c2cc(C(=O)O)c3cc(Br)ccc3n2)o1,1.26µM*,25.1µM*,56.2µM*,31.6µM*,-24.8%,21.2*,-5.1%
Cn1c(Br)nc2c1c(=O)n(Cc1ccccc1)c(=O)n2C,nt,-25.5%,-9.0%,nt,16.7%,nt,nt
CC(C)NC(=O)N1CCN(S(=O)(=O)c2ccc3c(ccn3C)c2)CC1,-0.5%[59 µM],-12.8%,0.7%,nt,21.7%[57 µM],nt,nt
Cc1ccc(N=C2NC(=O)S/C2=C\c2ccco2)cc1,?,17.8µM*,63.1µM*,25.1µM*,0.8%,11.9*,7.0%
C=CCn1c(SCC(=O)c2ccc(O)c(O)c2)nnc1-c1ccc(OC)cc1,-2.5%[0.501 µM],?,-19.3%,8.91µM*,3.9%,13.4*,0.0%
O=C(Nc1ccc2nc(-c3ccco3)c(-c3ccco3)nc2c1)N1CCN(c2ccccn2)CC1,2.51µM*,?,?,3.16µM*,25.1µM*,2.99*,-1.0%
O=C1CCCC2=C1C(c1ccc(O)c(O)c1)c1c(ccc3ncccc13)N2 (configuration not stated),3.55µM*,-18.8%[11.4 µM],44.7µM*,2µM*,?,21.2*,13.6%
O=C(O)C1=C[C@@H](c2ccccc2)C[C@@H](OCCCCO)O1,nt,-21.5%,nt,nt,18.8%,nt,nt
COc1ccc(-n2cccc2/C=C2\C(=N)N3N=C(c4ccco4)SC3=NC2=O)cc1,?,14.1µM*,39.8µM*,15.8µM*,-13.7%,2.67*,?
Cc1cc(C(=O)COC(=O)c2cc(Cl)c(O)c(Cl)c2)c(C)n1C,-0.9%[12.7 µM],50.1µM*,50.1µM*,28.2µM*,?,4.74*,?
Cc1ccc2nc(NC(=O)C3CCN(S(=O)(=O)c4cc([N+](=O)[O-])ccc4Cl)CC3)sc2c1,?,39.8µM*,35.5µM*,10µM*,?,9.47*,-16.1%
CCOc1ccccc1-n1nnnc1SCC(=O)NC(=O)NCc1ccco1,79.4µM*,?,50.1µM*,25.1µM*,-1.2%,21.2*,0.0%
Cc1ccc(N(C)C(=O)C2CCN(S(=O)(=O)c3c(C)noc3/C=C/c3c(C)cc(C)cc3C)CC2)cc1,-0.9%[59 µM],-24.3%,-15.0%,nt,2.4%[57 µM],nt,nt
COC(=O)c1ccc(NC(=O)C2CCN(S(=O)(=O)c3ccc4c(c3)CCCN4C(C)=O)CC2)cc1,-13.7%[59 µM],-11.6%,-3.9%,nt,12.3%[57 µM],nt,nt
CC(=O)c1sc(Nc2ccc(C)cc2)nc1C,?,-6.8%,3.4%,nt,26.3%,nt,nt
N#C/C(=C\c1ccc(C(=O)O)cc1)c1nc2sc3c(c2c(=O)[nH]1)CCCC3,39.8µM*,?,44.7µM*,22.4µM*,-33.1%,10.6*,-24.2%
COc1ccccc1NC(=O)c1c(NCc2ccc(OC)c(OC)c2OC)sc2c1CCCC2,?,?,-25.9%,nt,11.0%,nt,nt
Cc1nn(-c2ccccc2)c2nc(-c3ccco3)cc(C(=O)O)c12,20µM*,?,?,11.2µM*,9.4%,1.06*,2.5%
Cc1cccc(/C=C(\C(=O)O)c2ccc(S(=O)(=O)N3CCCC3)s2)c1,nt,?,nt,28.2µM*,-9.6%,5.32*,2.8%

# Bioassay records (PubChem BioAssay)
